Test results: PubChem BioAssay (Tox21)
Results filed as inconclusive are left out. Where a call stands in place of a potency, no number is given. A number with no mark means an inactive call. Calls of active or inactive are those of the source. Calls come from the whole dose curve; as a rule, active = well fitted cell-killing curve with a large enough effect in the repeat runs; inconclusive = weak or mixed curves, or effect the other way; inactive = flat fitted curve, though single readings scatter.

What was measured:
[1] = cAMP Responsive Elements (CRE) small molecule antagonists, cell-based qHTS assay: qHTS cell viability counter screen (AID 2060913); note: nearly all actives have a fitted effect of over 40% in size
Method in brief: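 CRE-bla HEK293T cells (2,000/well, 18 h) given compound plus NKH477 0.25 uM final for 3 h at 37C; viability counter-screen by CellTiter-Glo luminescence in same wells after 30 min.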

[2] = cAMP Responsive Elements (CRE) small molecule agonists, cell-based qHTS assay: qHTS cell viability counter screen (AID 2060914);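 note: viability read after 3 h of compound exposure; nearly all actives have a fitted effect of over 50% in size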
Method in brief: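 CRE-bla HEK 293T cells, plated 18 h at 37 °C, were exposed to compounds for 3 h at 37 °C/5% CO2. Viability was then measured in the same wells by CellTiter-Glo luminescence after 30 min at room temperature.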
Potency is the fitted concentration of half-maximal effect.

| Compound | Potency [1] | Potency [2] |
| --- | --- | --- |
| O=C(O)c1cccc(N(Cc2cccnc2)c2ccc(OC(F)F)c(OC(F)F)c2)c1 | inactive | inactive |
| Cc1ccc(NC(=O)c2ccc(CN3CCN(C)CC3)cc2)cc1Nc1nccc(-c2cccnc2)n1 | inactive | inactive |
| C=CCCCCCCCCC(=O)OCC | inactive | inactive |
| O=C=NC1CCC(CC2CCC(N=C=O)CC2)CC1 (configuration not stated) | inactive | inactive |
| CCN(CC)CCN | inactive | inactive |
| CC(=O)Nc1c(I)cc(I)c(C(=O)O)c1I | inactive | inactive |
| CN(C(=O)C(Cl)Cl)c1ccc(OC(=O)c2ccco2)cc1 | inactive | inactive |
| CCc1cccc(C)c1 | inactive | inactive |
| O=C(O)C(=O)Cc1c[nH]c2ccccc12 | inactive | inactive |
| CC1=CC(=O)CC(C)(C)C1(O)/C=C/C(C)=C\C(=O)O (configuration not stated) | inactive | inactive |
| CCCCCCCC(C)=O | inactive | inactive |
| COC(=O)Nc1nc2ccc(Sc3ccccc3)cc2[nH]1 | inactive | inactive |
| COc1ccccc1N1CCN(CC(O)COc2cccc3ccccc23)CC1 (configuration not stated) | inactive | inactive |
| CC(C)CCCC(=O)O | inactive | inactive |
| CCCO | inactive | inactive |
| COc1cc2c(cc1OC)[C@@H]1CC(=O)[C@@H](CC(C)C)CN1CC2 | inactive | inactive |
| Nc1c(CC(=O)O)cccc1C(=O)c1ccc(Br)cc1 | inactive | inactive |
| NCCCC(N)(C(=O)O)C(F)F (configuration not stated) | inactive | inactive |
| CC(C)(CO)[N+](=O)[O-] | inactive | inactive |
| CC(C)(C)OCC1CO1 (configuration not stated) | inactive | inactive |
| CCc1cc(SCc2sc(-c3ccc(C(F)(F)F)cc3)nc2CN2CCN(c3ccc(OC)cc3)CC2)ccc1OCC(=O)O | 54.5 µM (active) | 61.1 µM (active) |
| [Cl][Sc]([Cl])[Cl] | inactive | inactive |
| S=C([S-])NCCNC(=S)[S-].[Mn+2] | inactive | inactive |
| CCCCCCCC/C=C\CCCCCCCC(=O)N(C)CC(=O)O | inactive | inactive |
| CC(=O)NCCO | inactive | inactive |
| CCN(CC)C(=O)c1cccc(C)c1 | inactive | inactive |
